This note sets out measurements from PubChem BioAssay (NCI).

This is part of a sample that, as a whole, favours compounds with a hit. Of some 83,000 tested, about 20% had one in any assay.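 Cell lines were cultured in 96-well plates, exposed to a single compound concentration, and assessed for percent growth 48 hours later.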 A number with no mark means an inactive call. Active and inactive are the calls of the source. The calls were made as follows: active = growth percent below 10; inactive = the rest.

Holding throughout (experiment): NCI-60 one-dose screen, 48 h (100 = growth as untreated, 0 = no growth, -100 = all killed)
For one test, the system named is NCI-H23 lung. To be noted: 10 µM unless noted.
Another test deals with NCI-H226 lung. The note with it: 10 µM unless noted.
In a further test the test system is NCI-H322M lung. To be noted: 10 µM unless noted.
The next test deals with HOP-62 NSCLC. The note with it: 10 µM unless noted.
A further test deals with NCI-H460 lung. To be noted: 10 µM unless noted.
A further test has as its system HOP-92 NSCLC. The note with it: 10 µM unless noted.
The next test has as its system NCI-H522 lung. The note with it: 10 µM unless noted.
A further test relates to A549/ATCC NSCLC. The note with it: 10 µM unless noted.
A further test concerns 786-0 renal. The note with it: 10 µM unless noted.
In a further test the test system is COLO 205 colon. The note with it: 10 µM unless noted.
For another test, the system named is DU-145 prostate. The note with it: 10 µM unless noted.
The next test deals with K-562 leukemia. The note with it: 10 µM unless noted.
Another test relates to MALME-3M melanoma. To be noted: 10 µM unless noted.
The subject of another test is MDA-MB-231 breast. To be noted: 10 µM unless noted.
The test system of another test is RXF 393 renal. The note with it: 10 µM unless noted.
A further test relates to SF-268 CNS. To be noted: 10 µM unless noted.
The test system of a further test is SF-295 CNS. The note with it: 10 µM unless noted.
In another test the test system is SF-539 CNS. The note with it: 10 µM unless noted.
A further test relates to UACC-257 melanoma. The note with it: 10 µM.
The next test deals with M14 melanoma. The note with it: 10 µM unless noted.

On to `O=[N+]([O-])c1ccc(-c2nnc(SCc3ccc(O)c4ncccc34)o2)cc1`, for which the growth was 21.5% in the test on NCI-H23 lung; 36.2% with NCI-H226 lung; 40.7% in the test on NCI-H322M lung; 21.5% in the test with HOP-62 NSCLC; 8.58% (active) in the test on NCI-H460 lung; -13.4% (active) with HOP-92 NSCLC. For the same compound, the growth with NCI-H522 lung is 17.2%; with A549/ATCC NSCLC, 25.8%; in the test on 786-0 renal, 33%; in the test on COLO 205 colon, 49.9%; in the test on DU-145 prostate, 29.5%; in the test with K-562 leukemia, 17.6%. The growth is 21.5% with MALME-3M melanoma; 38.1% in the test with MDA-MB-231 breast; 14.8% with RXF 393 renal; 27.7% in the test with SF-268 CNS; 9.85% (active) in the test on SF-295 CNS; 23.5% in the test with SF-539 CNS. Besides, the growth in the test with UACC-257 melanoma was 18.6%; with M14 melanoma it was 27.4%.
Regarding `CCN1C(=O)N(CC)C2SC(N/N=C/c3cccs3)=NC21` (stereo unspecified), the growth in the test with NCI-H23 lung was 25.8%; in the test on NCI-H226 lung it was 36%; in the test with NCI-H322M lung it was 46.6%; with HOP-62 NSCLC it was 32%; in the test with NCI-H460 lung, 3.74% (active); with HOP-92 NSCLC, -7.41% (active). Moreover, the growth in the test on NCI-H522 lung was -47.9% (active); in the test on A549/ATCC NSCLC, 20.3%; in the test on 786-0 renal, 17.9%; in the test on COLO 205 colon, -63% (active); in the test on DU-145 prostate, 14.6%; in the test with K-562 leukemia it was 11.5%. Also, the growth in the test on MALME-3M melanoma is 66.4%; in the test with MDA-MB-231 breast it was 24.5%; with RXF 393 renal it was 72.5%; in the test with SF-268 CNS it was 35.7%; with SF-295 CNS it was 17.1%; in the test with SF-539 CNS, -9.73% (active). The growth with UACC-257 melanoma was 54.2%; with M14 melanoma, 6.49% (active).
Take `O=C1C[C@@H](c2ccccc2)Oc2c(Cc3ccccc3O)c(O)c(Cc3cc(Cc4cc(Cc5ccccc5O)ccc4O)ccc3O)c(O)c21`: the growth was 94.7% with NCI-H23 lung; 86% in the test on NCI-H226 lung; 110% in the test on NCI-H322M lung; 97.4% with HOP-62 NSCLC; 104% in the test on NCI-H460 lung; 78% in the test on HOP-92 NSCLC. Moreover, the growth was 107% in the test on NCI-H522 lung; 101% with A549/ATCC NSCLC; 100% with 786-0 renal; 111% in the test with COLO 205 colon; 102% in the test with DU-145 prostate; 99.8% with K-562 leukemia. Also, the growth in the test on MALME-3M melanoma is 95%; in the test on MDA-MB-231 breast, 82.4%; with RXF 393 renal, 94.7%; with SF-268 CNS it was 85.2%; in the test with SF-295 CNS, 102%; in the test with SF-539 CNS, 101%. In addition, in the test with M14 melanoma, the growth is 88.6%.
As for `CC[C@H](C)[C@H]1NC(=O)[C@@H]([C@H](O)C(C)C)NC(=O)[C@@H](C)N(C)C(=O)[C@H](C)N(C)C(=O)[C@H](CC(C)C)NC(=O)[C@H](CC(C)C)N(C)C(=O)[C@H](C)N(C)C1=O`, the growth in the test on NCI-H23 lung was -2.85% (active); in the test on NCI-H226 lung, -6.15% (active); in the test with NCI-H322M lung it was 5.75% (active); in the test on HOP-62 NSCLC, -13.3% (active); in the test with NCI-H460 lung it was 1.46% (active); with HOP-92 NSCLC, -3.54% (active). Further, the growth in the test on NCI-H522 lung is 1.44% (active); in the test on A549/ATCC NSCLC, 0.788% (active); in the test with 786-0 renal, 0.205% (active); with COLO 205 colon it was -8.56% (active); in the test with DU-145 prostate, 1.83% (active); in the test on K-562 leukemia it was 7.23% (active). Besides, the growth is 3.72% (active) in the test with MALME-3M melanoma; 8.22% (active) in the test on MDA-MB-231 breast; -17.8% (active) in the test with RXF 393 renal; 4.57% (active) in the test with SF-268 CNS; -4.82% (active) in the test on SF-295 CNS; -12.6% (active) in the test on SF-539 CNS. The growth in the test on M14 melanoma is -18.2% (active).
Consider `CCCCCCCCCC[C@@H](C)[C@@H]1CC(=O)N[C@H]([C@@H](C)O)C(=O)N[C@@H](C)C(=O)N[C@H](C)C(=O)N[C@@H](CCC(N)=O)C(=O)N[C@H](Cc2ccc(O)cc2)C(=O)N[C@@H](C(C)CC)C(=O)O1` (stereo partly specified), for which the growth was 35.6% with NCI-H23 lung; 42.1% in the test on NCI-H226 lung; 89.1% in the test with NCI-H322M lung; 73.9% with HOP-62 NSCLC; 63.6% in the test on NCI-H460 lung; 43.3% in the test on HOP-92 NSCLC. For the same compound, the growth with NCI-H522 lung is 36.1%; in the test with A549/ATCC NSCLC, 47.6%; in the test with 786-0 renal it was 91.8%; with COLO 205 colon, 66%; with DU-145 prostate, 57.1%; in the test with K-562 leukemia it was 40.6%. Besides, the growth in the test on MALME-3M melanoma was 65.7%; in the test on MDA-MB-231 breast, 96.6%; with RXF 393 renal it was 97.5%; in the test on SF-268 CNS, 84.8%; with SF-295 CNS, 36.2%; in the test with SF-539 CNS, 60.5%. Besides, the growth in the test with M14 melanoma is 79.4%.
With `O=C1c2c(c3c4cc(Br)ccc4[nH]c3c3ccc4ccccc4c23)C(=O)N1CCN1CCNCC1`, the growth in the test on NCI-H23 lung was 77.1%; with NCI-H226 lung, 87.6%; in the test on NCI-H322M lung, 95.6%; with HOP-62 NSCLC, 60.9%; in the test with NCI-H460 lung, 36.5%; with HOP-92 NSCLC, 82.5%. Besides, the growth was 74.3% in the test with NCI-H522 lung; 54.4% in the test with A549/ATCC NSCLC; 76.5% in the test on 786-0 renal; 86.5% with COLO 205 colon; 72.1% with DU-145 prostate; -25.7% (active) in the test on K-562 leukemia. The growth in the test on MALME-3M melanoma was 80.5%; in the test with MDA-MB-231 breast, 84.1%; in the test with RXF 393 renal it was 82.8%; with SF-268 CNS, 72.7%; in the test on SF-295 CNS, 73.6%; in the test on SF-539 CNS, 87.1%. For the same compound, the growth with UACC-257 melanoma is 98.3%; in the test with M14 melanoma, 87.6%.
For the compound `CC(=O)NC(C)(C)C(=O)N[C@@H](C)C(=O)NC(C)(C)C(=O)N[C@@H](C)C(=O)NC(C)(C)C(=O)N[C@@H](C)C(=O)N[C@@H](CCC(N)=O)C(=O)NC(C)(C)C(=O)N[C@H](C(=O)NC(C)(C)C(=O)NCC(=O)N[C@@H](CC(C)C)C(=O)NC(C)(C)C(=O)N1CCC[C@H]1C(=O)N[C@H](C(=O)NC(C)(C)C(=O)NC(C)(C)C(=O)N[C@@H](CCC(N)=O)C(=O)N[C@@H](CCC(N)=O)C(=O)N[C@H](CO)CC1CCCCC1)C(C)C)C(C)C`, the growth was 21.6% [5 µM] with NCI-H23 lung; 35% [5 µM] in the test on NCI-H226 lung; 94.2% [5 µM] with NCI-H322M lung; 46.3% [5 µM] with HOP-62 NSCLC; 45.1% [5 µM] in the test on NCI-H460 lung; -13.3% [5 µM] (active) with HOP-92 NSCLC. For the same compound, the growth is 6.15% [5 µM] (active) with NCI-H522 lung; 48.1% [5 µM] with A549/ATCC NSCLC; 78.6% [5 µM] with 786-0 renal; -12% [5 µM] (active) with COLO 205 colon; 55.5% [5 µM] in the test with DU-145 prostate; 24.3% [5 µM] in the test with K-562 leukemia. Besides, the growth in the test on MALME-3M melanoma is -41.4% [5 µM] (active); in the test with MDA-MB-231 breast, 55.3% [5 µM]; in the test on RXF 393 renal, 55.8% [5 µM]; with SF-268 CNS, 46.9% [5 µM]; in the test on SF-295 CNS it was 23.9% [5 µM]; in the test with SF-539 CNS, 29.3% [5 µM]. For the same compound, the growth in the test on M14 melanoma was 4.76% [5 µM] (active).
